# Compounds without any hit were thinned out: in the full panel of roughly 79,000, 15% have a hit. Unmarked numbers belong to inactive results. Calls of active or inactive are those of the source. Rule as the data show it: active = growth inhibition above about 70%; inactive = the rest.
# Experiment: NCI Yeast Anticancer Drug Screen. Data for the mec2-1 strain (AID 157)
# Conditions: S. cerevisiae mec2-1 strain, at 33.0 µM, hits give high values
# Procedure, shortened: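 Compounds were applied to mec2-1 yeast cells. Their growth was then compared with that of vehicle-treated cultures to give growth inhibition.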
row,Structure (SMILES),growth inhibition
1,CC1(C)[C@@H]2CC[C@]1(C)[C@H](OC(=O)CSC#N)C2,86% (active)
2,S=C(N/N=C(/c1ccccc1)c1ccccn1)N1CCCCCC1,1%
3,Cc1ccc2[nH]c3c(C)c4cc[n+](C)cc4c(C)c3c2c1,55%
4,CNC(=O)OCc1c(COC(=O)NC)c(-c2ccc(-c3ccccc3)cc2)n(C)c1C,-8%
5,COc1ccccc1/C=C1\Sc2scc(-c3cccc([N+](=O)[O-])c3)[n+]2C1=O,96% (active)
6,O=[N+]([O-])c1ccc2c(c1)C(N1CCN(CCO)CC1)Cc1ccc(F)cc1S2 (stereo not drawn),-4%
7,Cc1ccc(CCC2=CCCc3c2ccc2ccccc32)cc1,-4%
8,O=[N+]([O-])c1cccc2nccc(NCCCO)c12,23%
9,Cc1ccc(-n2cc(-c3ccc(Cl)cc3)c(C#N)c2N)cc1,-4%
10,Cc1ccc(S/N=C\c2ccccc2O)cc1,-1%
11,O=C(O)C1OC1(c1cccc(Cl)c1)c1ccccc1Cl (stereo not drawn),58%
12,NC(=S)N/N=C\c1nccc2ccccc12,99% (active)
13,Clc1cccc(C(Nc2nncs2)Nc2nncs2)c1Cl,19%
14,O=C(OCC=C1CCCC1)c1cc([N+](=O)[O-])cc([N+](=O)[O-])c1,89% (active)
15,O=C(Nc1ccccc1)C(=O)C(C(=O)c1ccccc1)C(c1ccccc1)c1ccccc1 (stereo not drawn),22%
16,N#CN1C2CCC1CC(=O)C2,-24%
17,COc1ccccc1C(=O)OCC1CCCN2CCCCC12 (stereo not drawn),56%
18,CCNc1nnc(CSc2nc(-c3ccccc3)c(-c3ccccc3)[nH]2)s1,73% (active)
19,O=C1c2ccccc2-c2n[nH]c3cccc1c23,26%

# Same assay, conditions: S. cerevisiae mec2-1 strain, at 50.0 µM (retest, dose inferred, filed as 5.0), hits give high values
row,Structure (SMILES),growth inhibition
1,CCC/C(Cl)=N\OC(=O)Nc1cccc(C(F)(F)F)c1,98% (active)
2,[O-][n+]1c2ccc(O)cc2nc2ccc(Cl)cc21,-13%
3,Clc1ccccc1C1OC1c1ccccc1Cl (stereo not drawn),99% (active)
4,c1ccc2c(c1)c1ncccc1c1nccnc21,-53%
5,CC(=O)Nc1ccc2c(c1)C(=Nc1ccc(C(=O)O)cc1)c1ccccc1-2,57%
6,COc1ccc(OC)c2cc3ccccc3cc12,87% (active)
7,COc1cc(C2c3cc4c(cc3OC(NNc3ccccc3)C2C)OCO4)cc(OC)c1OC (stereo not drawn),96% (active)
8,O=C1c2cc([N+](=O)[O-])ccc2-c2cccc(F)c21,7%
9,CCCCCCCCCCCC(=O)N(C)C,96% (active)
10,CCCCCCCCCCCC1=C(O)C(=O)C=C(O)C1=O,90% (active)
11,Cc1ccc(CSC(N)=Nc2ccccc2)cc1C,-22%
12,CCCCCCCCCCC1CCC(=O)O1 (stereo not drawn),27%
13,O=[N+]([O-])c1cc(CCl)ccc1CCl,97% (active)
14,Nc1ccc2c(c1)C(=O)c1cccc(N)c1C2=O,68%
15,CCCCCCCCCCNC(=O)OCC,28%
16,CC1=C(C)Cc2c(O)ccc(O)c2C1,99% (active)
17,COc1ccc2c(c1)C(=O)c1ccccc1C2,23%
18,CCC(=O)OCCn1c2nc(=O)[nH]c(=O)c-2nc2cc(C)c(C)cc21,14%
19,O=C(OCCN1CCCCCC1)C(c1ccsc1)C1CCCCC1 (stereo not drawn),13%
20,Oc1c(Br)cc(Br)cc1C1CCCCC1,99% (active)

row,Structure (SMILES),growth inhibition
1,CC1(C)[C@@H]2CC[C@]1(C)[C@H](OC(=O)CSC#N)C2,98% (active)
2,S=C(N/N=C(/c1ccccc1)c1ccccn1)N1CCCCCC1,97% (active)
3,Cc1ccc2[nH]c3c(C)c4cc[n+](C)cc4c(C)c3c2c1,71% (active)
4,CNC(=O)OCc1c(COC(=O)NC)c(-c2ccc(-c3ccccc3)cc2)n(C)c1C,46%
5,COc1ccccc1/C=C1\Sc2scc(-c3cccc([N+](=O)[O-])c3)[n+]2C1=O,96% (active)
6,O=[N+]([O-])c1ccc2c(c1)C(N1CCN(CCO)CC1)Cc1ccc(F)cc1S2 (stereo not drawn),48%
7,Cc1ccc(CCC2=CCCc3c2ccc2ccccc32)cc1,31%
8,O=[N+]([O-])c1cccc2nccc(NCCCO)c12,52%
9,Cc1ccc(-n2cc(-c3ccc(Cl)cc3)c(C#N)c2N)cc1,43%
10,Cc1ccc(S/N=C\c2ccccc2O)cc1,-4%
11,O=C(O)C1OC1(c1cccc(Cl)c1)c1ccccc1Cl (stereo not drawn),61%
12,NC(=S)N/N=C\c1nccc2ccccc12,98% (active)
13,Clc1cccc(C(Nc2nncs2)Nc2nncs2)c1Cl,29%
14,O=C(OCC=C1CCCC1)c1cc([N+](=O)[O-])cc([N+](=O)[O-])c1,48%
15,O=C(Nc1ccccc1)C(=O)C(C(=O)c1ccccc1)C(c1ccccc1)c1ccccc1 (stereo not drawn),78% (active)
16,N#CN1C2CCC1CC(=O)C2,84% (active)
17,COc1ccccc1C(=O)OCC1CCCN2CCCCC12 (stereo not drawn),99% (active)
18,CCNc1nnc(CSc2nc(-c3ccccc3)c(-c3ccccc3)[nH]2)s1,93% (active)
19,O=C1c2ccccc2-c2n[nH]c3cccc1c23,100% (active)
